{"source": "PubChem BioAssay AID1578", "about": "(Sanford-Burnham Center for Chemical Genomics, 2009)", "note": "The whole screen tested about 290,000 compounds, of which about 3,000 (1%) were called active. This is one part of a sample in which actives are shown more often than they occur. Values without a mark were called inactive. Cut-off read from the data, not from the text of the source: active = inhibition mostly above about 36% (no sharp cut-off); inactive = mostly below about 34%."}
{"test": "inhibition of NOD1-driven NF-kB reporter – cell-based, luminescence, uHTS, primary screen (AID 1578);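 note: HEK-293T reporter cells stimulated with the NOD1 agonist gamma-tri-DAP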", "settings": "NOD1-driven NF-kB luciferase reporter cells, at 4 µM, hits give high values"}
{"compound": "Cc1c(NC(=O)Nc2cccc(C#N)c2)c(=O)n(-c2ccccc2)n1C", "inhibition": "-8.2%"}
{"compound": "COc1ccc(NC(=O)CSc2nc3nc(-c4cccs4)cc(C(F)(F)F)c3c(=O)[nH]2)c(OC)c1", "inhibition": "31.6%"}
{"compound": "Cc1ccc(C)c(NC(=O)CN(C)C(=O)CSC(C)C(=O)Nc2cc(C)on2)c1", "note": "(configuration not stated)", "inhibition": "-0.8%"}
{"compound": "Cc1ccc(C(=O)Nc2nc(C)c(C)s2)o1", "inhibition": "-44.9%"}
{"compound": "OC(CC#CCN1CCCCC1)(c1ccccc1)c1ccccc1", "inhibition": "-4.1%"}
{"compound": "CSC1=NSC2=NC(=O)/C(=C\\c3cccs3)C(=N)N12", "inhibition": "-30%"}
{"compound": "Cc1nnc(NC(=O)CCS(=O)(=O)Cc2ccccc2)s1", "inhibition": "-5.2%"}
{"compound": "O=C(CCCC1=NS(=O)(=O)c2ccccc2N1)Nc1ccccc1", "inhibition": "-7.6%"}
{"compound": "CCN1CCN(CC(=O)N/N=C/c2cc(Br)cs2)CC1", "inhibition": "104% (active)"}
{"compound": "O=C(CSc1nnc(-c2cccnc2)n1Cc1ccccc1)NCc1ccco1", "inhibition": "8.8%"}
{"compound": "CCC(=O)Nc1sc2c(c1C(=O)N(C)C)CCCCC2", "inhibition": "-18.5%"}
{"compound": "O=C(Nc1ccc2oc(-c3cccnc3)nc2c1)c1ccc(Br)o1", "inhibition": "-16.5%"}
{"compound": "CCCCC(=O)Nc1cccc(-c2cn3ccccc3n2)c1", "inhibition": "-43.7%"}
{"compound": "CCCCN1CN(S(=O)(=O)c2ccc(OC)cc2)c2nc3ccccc3nc21", "inhibition": "-13.8%"}
{"compound": "Cc1cccc(NC(=O)CSc2nccn2Cc2ccco2)c1C", "inhibition": "-19.3%"}
{"compound": "C#CCNC(=O)C1=C[C@@H](c2cn(C(C)=O)c3ccccc23)C[C@@H](OCc2ccc(CO)cc2)O1", "inhibition": "-23.5%"}
{"compound": "Cc1cc(C(=O)CSc2nnc3ccccn23)c(C)n1-c1ccccc1", "inhibition": "82% (active)"}
{"compound": "CCOC(=O)CNC(=O)CSc1nnc(NC(=O)c2ccc3c(c2)OCO3)s1", "inhibition": "-31.4%"}
{"compound": "CCN1C=C(Cc2ccccc2C)C2=C(C1)C(c1ccccc1C)C(C#N)=C(N)O2", "note": "(configuration not stated)", "inhibition": "71.8% (active)"}
{"compound": "C=CCN=C1NN=C(c2ccc3c(c2)OCCO3)CS1", "inhibition": "67.8% (active)"}
{"compound": "CCN1C(=NCc2ccc(OC)cc2)N[C@@H](c2ccccc2)C(C(=O)OC)=C1C", "inhibition": "-15.5%"}
{"compound": "C#CCOn1c(-n2nc(C)cc2C)nc2ccccc2c1=O", "inhibition": "2.3%"}
{"compound": "CN(C)Cc1ccc(F)cc1Sc1cc(Cl)ccc1Cl", "inhibition": "63.7% (active)"}
{"compound": "CN(C)S(=O)(=O)c1cccc(C(=O)OCC(=O)Nc2sccc2C#N)c1", "inhibition": "5.6%"}
{"compound": "O=Cc1cc(CCC(=O)O)ccc1O", "inhibition": "63% (active)"}
{"compound": "O=C(N/N=C(/CC(=O)c1cccs1)C(F)(F)F)c1ccc(O)cc1", "inhibition": "-19.9%"}
{"compound": "COc1ccccc1-n1cnc2sc(-c3ccccc3)cc2c1=O", "inhibition": "30.1%"}
{"compound": "Cc1cc(NCc2ccccc2)nc(-c2ccccc2O)n1", "inhibition": "-41.6%"}
{"compound": "CCOc1ccccc1NC(=S)NC(=O)C1CCCCC1", "inhibition": "-8%"}
{"compound": "O=C(N/N=C/c1ccc(N2CCOCC2)cc1)c1ccccc1OCCOc1ccccc1", "inhibition": "58.8% (active)"}
{"compound": "Cc1cc(C)cc(OCC(=O)Nc2ccncc2)c1", "inhibition": "30.1%"}
{"compound": "CCCCCCC(C)NC(=S)Nc1cc(S(=O)(=O)N(C)C)ccc1C", "note": "(configuration not stated)", "inhibition": "-10.2%"}
